# According to PubChem BioAssay AID588382 (National Center for Advancing Translational Sciences (NCATS), 2011):
# About 150 (12%) of roughly 1,300 compounds were called active. Inconclusive results (about 30%) are left out. The list comes from a sample in which actives are over-represented; it also holds similar structures and randomly drawn compounds. Values without a mark were called inactive. Calls follow the shape of the dose curve; as a rule, active = well fitted cell-killing curve with a large enough effect; inconclusive = small, poorly fitted or top-dose-only effect, or effect the other way; inactive = flat fitted curve, though single readings scatter.
# Experiment: qHTS of small molecules that selectively kill Giardia lamblia: Hit Validation in HepG2 cytotox;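 also: compound exposure lasted overnight at 37 deg C; nearly all actives have a fitted effect of over 55% in size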;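 as to activity change, negative = cytotoxicity: viability measured as cellular ATP by ATPLite luminescence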
# Settings: cell viability; Potency: HepG2 cytotoxicity; series mostly up to 38.3 µM; activity change, negative = cytotoxicity: at the top concentration
# Outline: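 Counterscreen cytotoxicity: ATPLite luminescence (15 min, room temperature) measured in HepG2 cells exposed overnight at 37 deg C to pin-transferred compound (23 nL) after overnight pre-incubation.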
# % is scaled to controls: 0 for no effect and ±100 for the full control effect; potency is read from the fitted curve at half-maximal effect.
Compound,"activity change, negative = cytotoxicity [%]",Potency
CC1=NN(c2nc3ccccc3[nH]2)C(=O)/C1=C/N(C)C,,0.927 µM (active)
CCOc1ccc2nc(NC(=O)c3c([N+](=O)[O-])cnn3CC)sc2c1,2.03,
Cc1ccc(S(=O)(=O)N2[C@@H](c3ccc(F)cc3)C(C(=O)O)=CC[C@H]2c2cccc(C)c2)cc1,7.11,
CC(=O)CSc1ccc(-c2nc3ccccc3[nH]2)cn1,,14.7 µM (active)
Cc1cc(-c2ccc(C)c(S(=O)(=O)N3CCN(c4ccc([N+](=O)[O-])cc4)CC3)c2)on1,-4.43,
O=C(Nc1ccc2c(c1)nc1n2CCSC1)c1ccco1,,2.33 µM (active)
CCC(=O)Nc1nc(-c2cc([N+](=O)[O-])cs2)cs1,22.8,
Cc1onc(-c2ccccc2)c1C(=O)N/N=C/c1ccc([N+](=O)[O-])c(O)c1,18.6,
O=C(Nc1ccccc1N1CCOCC1)c1ccc([N+](=O)[O-])o1,20.1,
COc1cc2c(c3oc(-c4ccccc4)cc(=O)c13)C=CC(C)(C)O2,15,
O=[N+]([O-])c1ccc(/C=N/Nc2ncccc2[N+](=O)[O-])s1,4.72,
CCOc1ccc(NC(=O)C(C)C(Cc2ccc(C)cc2)C(=O)O)cc1 (stereo not drawn),0.187,
O=C(Nc1ccc(N2CCN(Cc3ccccc3F)CC2)cc1)c1ccc([N+](=O)[O-])o1,,2.93 µM (active)
COc1ccc(C(C)=O)cc1COc1cccnc1[N+](=O)[O-],4.35,
COc1ccc(S(=O)(=O)N2CCN(C(=O)c3ccc([N+](=O)[O-])o3)CC2)cc1,1.33,
O=C(NC(=S)Nc1ccc(CN2CCOCC2)cc1)c1ccc([N+](=O)[O-])cc1Cl,8.14,
COc1ccc(-c2cc(=O)c3ccccc3o2)cc1,-16,
O=[N+]([O-])c1ccc(CN2CCN(c3ccccc3Cl)CC2)o1,9.64,
O=C(N/N=C/c1ccc([N+](=O)[O-])o1)c1ccc2c(c1)OCO2,,4.65 µM (active)
COc1ccccc1NC(=O)COc1cccnc1[N+](=O)[O-],0.838,
CC1CCc2c(sc(NC(=O)Cn3cnc([N+](=O)[O-])n3)c2C(N)=O)C1 (stereo not drawn),-5.73,
Cc1ccc(OCc2ccc([N+](=O)[O-])cc2)c([N+](=O)[O-])n1,11.6,
Cc1ccc(CC(=O)Nc2ncc([N+](=O)[O-])s2)cc1,3.03,
CS(=O)(=O)N1CCN(c2ccccc2NC(=O)c2ccc([N+](=O)[O-])o2)CC1,-6.16,
Cc1ccc(OCC(=O)Nc2cc(S(=O)(=O)N3CCOCC3)ccc2Cl)c([N+](=O)[O-])n1,2.02,

Compound,"activity change, negative = cytotoxicity [%]",Potency
CSC1SCC2C(=O)N(C)C(C(C)C)C(=O)OCC(NC(=O)c3cnc4ccccc4n3)C(=O)NC(C)C(=O)N(C)C1C(=O)N(C)C(C(C)C)C(=O)OCC(NC(=O)c1cnc3ccccc3n1)C(=O)NC(C)C(=O)N2C (stereo not drawn),,0.0117 µM (active)
O=[N+]([O-])c1ccc(/C=N/Nc2nc(-c3ccccc3)c3cc(Br)ccc3n2)o1,11,
CC(=NN1CC(=O)NC1=O)c1ccc([N+](=O)[O-])o1,-8.95,
CC(=O)NC(Cc1ccccc1F)C(=O)NC1CCN(c2ncccc2[N+](=O)[O-])CC1 (stereo not drawn),6.4,
O=C(Nc1ccc(Cc2ccncc2)cc1)c1ccc([N+](=O)[O-])o1,,6.56 µM (active)
Cc1ccc(N=c2c([N+](=O)[O-])nn(-c3ccc4c(c3)OCCO4)n2O)cc1F,2.9,
CC(C)c1ccc(N=c2c([N+](=O)[O-])nn(-c3ccc4c(c3)OCCO4)n2O)cc1,-4,
O=C1CC(c2ccc(F)cc2)CC2=C1C(c1ccc([N+](=O)[O-])o1)Nc1ccccc1N2 (stereo not drawn),0.0723,
CC1CCc2c(sc(NC(=O)CCCn3cnc([N+](=O)[O-])n3)c2C(N)=O)C1 (stereo not drawn),2.15,
O=C(Cc1ccc(Cl)cc1)Nc1ncc([N+](=O)[O-])s1,-20.5,
COc1ccc(S(=O)(=O)N2CCCCC2)cc1NC(=O)c1ccc([N+](=O)[O-])o1,,3.29 µM (active)
O=C(NCCO)c1ccc2c3n(nc2c1)-c1ccccc1CO3,,2.93 µM (active)
Cc1ccc(S(=O)(=O)N2[C@@H](c3ccc(Cl)cc3)C(C(=O)O)=CC[C@H]2c2ccc(Cl)c(Cl)c2)cc1,-5.73,
O=C(c1ccc([N+](=O)[O-])o1)N1CCOCC1,-15.8,
N#Cc1c(N2CCN(c3ccc([N+](=O)[O-])cc3)CC2)[n+](=O)c2ccc(Cl)cc2n1[O-],8.84,
CCN(CCCNC(=O)c1nn(C)c2c1CS(=O)(=O)c1ccccc1-2)Cc1ccccc1,8.51,
O=C(COc1cccnc1[N+](=O)[O-])Nc1c(Cl)cccc1Cl,5,
Cc1cc(N)ccc1N=Nc1c(C)n(C)n(-c2ccccc2)c1=O,-14.5,
NC(=O)c1ccc(NC(=O)COc2ccc([N+](=O)[O-])cc2Cl)cc1,15.1,
O=[N+]([O-])c1ccc(COn2nnc3ccccc32)cc1,3.37,
O=C(COc1cccnc1[N+](=O)[O-])Nc1cc(Cl)ccc1Cl,20,
O=[n+]1c2c(n([O-])c3cc(Cl)ccc31)CCCC2,5.34,
COc1ccc(-n2nc([N+](=O)[O-])c(=NCCCN3CCCC3=O)n2O)cc1,8.35,
Cc1nc2c(o1)C(=O)c1ccccc1C2=Nc1ccccc1,,4.65 µM (active)
Cc1cc(C(=O)COc2cccnc2[N+](=O)[O-])c(C)n1Cc1cccs1,0.566,

Compound,"activity change, negative = cytotoxicity [%]",Potency
COc1ccc(C(=O)N(Cc2ccccc2)c2cccc(C)c2)cc1,-1.63,
CCOC(=O)N1C(C)CN(/[N+]([O-])=N/Oc2ccc([N+](=O)[O-])cc2[N+](=O)[O-])CC1C (stereo not drawn),5.98,
O=[N+]([O-])c1ccc2c3n([n+]([O-])c2c1)CCN=C3c1ccc(Cl)cc1,16.8,
O=c1[nH]c2cccnc2n1-c1ccc([N+](=O)[O-])cc1,17,
CC(=O)NC(Cc1cccc(C)c1)C(=O)NC1CCN(c2ncccc2[N+](=O)[O-])CC1 (stereo not drawn),1.07,
COc1ccc(OC)c(CCNC(=O)CSc2ccsc2[N+](=O)[O-])c1,-0.302,
O=C(NN1C(=O)c2ccccc2NC1c1ccc([N+](=O)[O-])o1)c1ccccc1 (stereo not drawn),-1.31,
Cc1ccc(S(=O)(=O)N2[C@@H](c3ccccc3)C(C(=O)O)=CC[C@H]2c2cccc(Cl)c2)cc1,6.16,
Cn1nc(-c2ccc(F)cc2)nc2c(=O)n(C)c(=O)nc1-2,,2.61 µM (active)
CC1CCN(c2c([N+](=O)[O-])nn(-c3ccc4c(c3)OCCO4)[n+]2[O-])CC1,0.373,
O=C(COc1cccnc1[N+](=O)[O-])NCc1ccco1,10.7,
O=C(Nc1ccc(S(=O)(=O)N2CCCC2)cc1)c1ccc([N+](=O)[O-])o1,,2.93 µM (active)
O=[N+]([O-])c1cccc2nc3ccccc3c(NCCCn3ccnc3[N+](=O)[O-])c12,,0.0736 µM (active)
CC(NC(=O)c1ccc(N(C)C)c([N+](=O)[O-])c1)c1ccc(-n2ccnc2)cc1 (stereo not drawn),-5.39,
CCOC(=O)N=Nc1c2ccccc2c2nc3no[nH]c3nc12,,0.736 µM (active)
COc1ccc2c3n([n+]([O-])c2c1)CCN=C3c1ccc(Cl)cc1,20.6,
CCOc1cc([N+](=O)[O-])cc(/C=C2/NC(=O)N(Cc3ccccc3F)C2=O)c1O,11.1,
CCC(=O)N1CCN(c2ccccc2NC(=O)c2ccc([N+](=O)[O-])o2)CC1,-5.48,
CC12CN3CC(C)(CN(C1)C3c1ccc([N+](=O)[O-])o1)C2 (stereo not drawn),23.5,
Cn1cc([N+](=O)[O-])c(C(=O)Nc2sc3c(c2C#N)CCC3)n1,,2.33 µM (active)
COc1ccc(NC(=O)c2ccc([N+](=O)[O-])o2)cc1,,3.69 µM (active)
Cc1nc2ccccn2c1C(=O)N/N=C/c1ccc([N+](=O)[O-])o1,,14.7 µM (active)
Cc1cc(Nc2ccccc2)c2c([N+](=O)[O-])cc(C)c(C)c2n1,9.04,
COCCNC(=O)/C(C#N)=C/c1ccc(O)c([N+](=O)[O-])c1,9.93,
O=c1/c(=C/c2ccc(O)c([N+](=O)[O-])c2)sc2nc3ccccc3n12,-5.62,

Compound,"activity change, negative = cytotoxicity [%]",Potency
O=[n+]1c2c(n([O-])c3cc(Br)ccc31)CCC2,22.2,
Cc1cc(C(=O)N/N=C/c2ccc(O)c([N+](=O)[O-])c2)n[nH]1,4.19,
O=[N+]([O-])c1cc(S(=O)(=O)Nc2cccc(Cl)c2)ccc1N/N=C/c1ccc(N2CCOCC2)cc1,15.7,
Cc1cc(C2=NNC(=NC3CC3)SC2)c(C)n1-c1ccccc1F,,0.927 µM (active)
COc1ccc(-n2nc([N+](=O)[O-])c(=NCCc3cccc(C)c3)n2O)cc1,5.18,
Cc1oc2cc(O)ccc2c(=O)c1Oc1ccccc1Br,18.1,
CCc1nc2cc([N+](=O)[O-])c([N+](=O)[O-])cc2[nH]1,17.5,
O=C(COc1cccnc1[N+](=O)[O-])Nc1cccc(S(=O)(=O)N2CCCCC2)c1,7.3,
O=[N+]([O-])c1ccc(-c2ccn[nH]2)o1,-11.6,
O=[N+]([O-])c1ccc(/C=[N+](\[O-])CCO)o1,8.7,
Cc1cc(C)n(S(=O)(=O)c2ccccc2[N+](=O)[O-])n1,-7.32,
Cc1cc(NC(=O)c2ccc([N+](=O)[O-])o2)ccc1NC(=O)c1ccco1,,2.93 µM (active)
Cc1nonc1OCCn1c([N+](=O)[O-])cnc1C,0.594,
O=[N+]([O-])c1nn(-c2ccc3c(c2)OCCO3)n(O)c1=NCc1ccc(F)cc1,23.9,
O=C(NN1C(=O)c2ccccc2NC1c1ccc([N+](=O)[O-])o1)c1ccc([N+](=O)[O-])cc1 (stereo not drawn),-15.4,
Cc1ccc(NC(=S)NNc2ccc([N+](=O)[O-])cc2S(=O)(=O)Nc2ccccc2C(=O)O)cc1C,9.64,
COc1ccccc1C(=O)NC(=O)OCCn1c(C)cnc1[N+](=O)[O-],13.5,
CCOC(=O)Cn1c(=NC(=O)c2ccc([N+](=O)[O-])s2)sc2ccccc21,-12.7,
COc1cc(Nc2ccc(C)cc2)c([N+](=O)[O-])nc1[N+](=O)[O-],14.5,
[O-][n+]1c2cc(C(F)(F)F)ccc2c2n1CCN=C2c1ccc(Cl)cc1,6.18,
O=C(COc1cccnc1[N+](=O)[O-])Nc1ccc2c(c1)CCC2,27.1,
CC(C)C(=O)NC(=S)Nc1ccc(S(=O)(=O)N2CCCC2)cc1,2.66,
CN(C)c1ccc(N=Nc2ccccc2C(=O)OCC(=O)N2CCCC2)cc1,-11.4,
